The structures appear in SMILES notation.
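Further: KINOMEscan kinase panel screen.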

The assay relates to CSNK1A1. The following applies: concentration: 1 μM, replicates: in singlicate; n = 1.
On to `O=C(Nc1cccc(Oc2ccc3nc(NC(=O)C4CC4)cn3n2)c1)c1ccccc1C(F)(F)F`, for which the “%Inh” value is on record as 24%. Then `CC(C)c1nc(-c2cccc(NS(=O)(=O)c3c(F)cccc3F)c2F)c(-c2ccnc(Nc3ccc(N4CCOCC4)nc3)n2)s1` [GSK2008607], with 0%; and `Nc1ncc(-c2cccnc2)c2scc(-c3ccc4c(c3)CCN4C(=O)Cc3ccccc3)c12` [GSK683281], with 4%; and `Cn1cc(-c2ccc3c(c2)CCN3C(=O)Cc2cccc(F)c2)c2c(N)ncnc21` [GSK2603358], with 0%. Then `Cl.NC(=O)c1cccc(Nc2nccc(Nc3ccc(Oc4c(Cl)cccc4Cl)c(Cl)c3)n2)c1` [GW659009], with 13%; and `COCCOCCOc1cc2ncc3c4ccc(C#N)cc4[nH]c3c2cc1OC`, with 5%; and `COc1cccc(-c2ccc3c(NC(=O)C4CC4)n[nH]c3n2)c1` [SB-710903], with 0%. With `Nc1ncc(-c2ccc3nccc(-c4ccncc4)c3c2)cc1S(=O)(=O)N1CCOCC1` [GSK1627798] the figure was 3%; with `Cc1ccc(C(=O)N2CC[C@@H](O)C2)cc1-n1c(C)cc(OCc2ccc(F)cc2F)c(Br)c1=O`, 0%; with `O=C(O)C(F)(F)F.O=C(O)C(F)(F)F.O=c1[nH]ccc2nc(N[C@@H]3CCCNC3)nc(Nc3ccc(S(=O)(=O)N4CCOCC4)cc3)c12` [GSK2177277], 99.9%. As for `COc1cc(Nc2nccc(-c3c(-c4cccc(NC(=O)c5c(F)cccc5F)c4)nn4ncccc34)n2)cc(OC)c1OC` [GSK327238], the “%Inh” value is listed as 0%. With `COc1cccc(C2=C(Nc3ccc(Cl)c(C(=O)O)c3)C(=O)NC2=O)c1` [SB-390769], the “%Inh” value stood at 0%.

In the case of `Cc1ccc(C(=O)Nc2ccc(Nc3ccnc4cc(-c5nccs5)ccc34)cc2O)cc1.Cl` [GW494702], the “%Inh” value is 0%.

For `CCn1c(-c2nonc2N)nc2c(C#CC(C)(C)O)nc(OC[C@H](N)c3ccccc3)cc21` [GSK943949], the “%Inh” value is 7%.

Regarding `COC(=O)Nc1nc2cc(Oc3ccc(NC(=O)Nc4cc(C(F)(F)F)ccc4F)cn3)ccc2[nH]1.Cl.Cl` [GW681170], the “%Inh” value worked out at 0%. Turning to `Cl.Cl.NCC(NCc1ccc(-c2ccnc3[nH]ccc23)s1)c1ccccc1` (stereo not shown) [GSK1321565], the “%Inh” value was 10%.

For `O=c1[nH]cc(-c2ccc(N3CCOCC3)cc2)c2sc(-c3cn[nH]c3)cc12` [GSK2276055], the “%Inh” value is recorded as 73%. Take `c1ccc(-c2cnc3nccnn23)cc1` [AH20685]: the “%Inh” value is recorded as 0%. For `COc1cc(Nc2nccc(-c3c(-c4cccc(NC(=O)c5c(F)cccc5F)c4)nn4ccccc34)n2)cc(OC)c1OC` [GSK323521], the “%Inh” value came to 27%.

The values above are taken from publication PMC5540273 (PLoS ONE, 2017).
